# Test results published in PubChem BioAssay (Tox21).
# Inconclusive results are not listed. Where a call stands in place of a potency, no number is given. Unmarked numbers belong to inactive results. The source made the active and inactive calls. Unless noted, calls come from the whole dose curve; as a rule, active = well fitted curve in the direction sought with a large enough effect in the repeat runs; inconclusive = weak or mixed curves; inactive = no such curve, though single readings can be large; an effect the other way counts as inactive or inconclusive.
# Tests used:
# [1] = qHTS assay to identify small molecule antagonists of the estrogen related receptor (ERR) signaling pathway from Tox21 library - cell viability counter screen (AID 1224834); note: nearly all actives have a fitted effect of over 30% in size; note: potency is the fitted concentration of half-maximal effect
# In short: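 Multiplexed viability counter screen in ERR cells: 17.5 h compound exposure at 37 C, CellTiter-Fluor added, 30 min at 37 C/5% CO2, fluorescence read.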
# [2] = qHTS assay to identify small molecule agonists of the constitutive androstane receptor (CAR) signaling pathway - cell viability counter screen (AID 1224836); note: series mostly up to about 92 µM; nearly all actives have a fitted effect of over 45% in size
# In short: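 Compound titrations (15 concentrations) went onto HepG2-CYP2B6-hCAR cells 4 h after seeding, alongside PK11195 at a final 0.75 uM; a 23 h, 37 C/5% CO2 incubation preceded CellTiter-Fluor viability measurement.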
# [3] = qHTS assay to identify small molecule antagonists of the constitutive androstane receptor (CAR) signaling pathway - cell viability counter screen (AID 1224837); note: nearly all actives have a fitted effect of over 45% in size; note: potency is the fitted concentration of half-maximal effect; for activity change, negative = cytotoxicity: series mostly up to about 92 µM
# In short: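 Read-out: CellTiter-Fluor fluorescence after 23 hr at 37 C/5% CO2. Cells: HepG2 double-stable for hCAR and CYP2B6-2.2kb. Compounds tested at 15 concentrations in the presence of CITCO, final concentration 50 nM.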
# [4] = qHTS assay to identify small molecule antagonists of the estrogen related receptor signaling pathway with the pleiotropic PPARgamma coactivator (PGC) from Tox21 10K library - cell viability counter screen (AID 1224840; active = well fitted cell-killing curve with a large enough effect in the repeat runs, not every such curve was filed as active; note: nearly all actives have a fitted effect of over 40% in size; note: potency is the fitted concentration of half-maximal effect)
# In short: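 Fluorescence read-out of CellTiter-Fluor viability reagent, added after cells had been exposed to compound in DMSO for 17.5 h at 37 C; 30 min development at 37 C/5% CO2. Cells: PGC/ERR line, 2,000/well.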
# [5] = target: Thyrotropin receptor (Homo sapiens) (UniProt P16473); experiment: qHTS assay to identify small molecule agonists of the thyroid stimulating hormone receptor (TSHR) signaling pathway (AID 1224843; calls by dose curve; note: nearly all actives have a fitted effect of over 45% in size; note: potency is the fitted concentration of half-maximal effect)
# In short: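 Using 15 concentrations per compound in triplicate, cAMP production was monitored in TSHR-HEK293 cells after 30 min compound incubation at RT; HTRF reagents followed, with fluorescence intensity recorded after 1 h.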
# [6] = qHTS assay to identify small molecule agonists of the hypoxia (HIF-1) signaling pathway - cell viability counter screen (AID 1224844; calls by dose curve; note: nearly all actives have a fitted effect of over 50% in size; note: potency is the fitted concentration of half-maximal effect)
# In short: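 CellTiter-Glo luminescence read-out, 30 min RT, taken in the same wells as the beta-lactamase HRE reporter assay; HRE-bla ME-180 cells, 0.5% dialyzed FBS, 17 hr compound treatment at 37C, 5% CO2.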
# [7] = qHTS assay to identify small molecule agonists of the hypoxia (HIF-1) signaling pathway (AID 1224846; active = well fitted activation curve with a large enough effect in the signal ratio in the repeat runs, not every such curve was filed as active; the % refers to the signal ratio)
# In short: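 Beta-lactamase FRET read-out (CCF4-AM substrate) from ME-180 cells carrying an HRE-driven bla reporter, after 17 hrs compound exposure at 37C/5% CO2. Cells were seeded at 2,000 per well in 0.5% dialyzed FBS medium and preincubated 5 hrs.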
# [8] = qHTS assay to identify small molecule agonists of H2AX - cell viability counter screen (AID 1224847; calls by dose curve; note: nearly all actives have a fitted effect of over 30% in size; note: potency is the fitted concentration of half-maximal effect; for activity change, negative = cytotoxicity: top concentration of the series differs between compounds)
# In short: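 Read-out: CellTiter-Glo luminescence, 30 min RT. Cells: wild-type CHO-K1, 1000/well, 10% FBS, plated overnight at 37C. Treatment: 15 concentrations, 3 hr, 37C, 0.76% DMSO.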
# [9] = target: Luciferin 4-monooxygenase (Photinus pyralis) (UniProt P08659); experiment: qHTS assay to identify small molecule inhibitors of firefly luciferase (AID 1224835); note: nearly all actives have a fitted effect of over 25% in size; note: potency is the fitted concentration of half-maximal effect
# In short: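 Quantitative HTS format; KM concentrations of both substrates. Purified P. pyralis FLuc activity quantified from luminescence images.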
# [10] = target: Nuclear receptor subfamily 1 group I member 3 (Homo sapiens) (UniProt Q14994); experiment: qHTS assay to identify small molecule antagonists of the constitutive androstane receptor (CAR) signaling pathway (AID 1224838);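 note: HepG2 cells stably expressing hCAR with CYP2B6 luciferase reporter stimulated by CITCO; nearly all actives have a fitted effect of over 40% in size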; note: potency is the fitted concentration of half-maximal effect
# In short: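 Read-out: ONE-Glo luciferase luminescence after 30 min at room temperature. HepG2-CYP2B6-hCAR double-stable cells, compounds in 15-point titration plus 50 nM CITCO final, 24 h at 37 C/5% CO2.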
# [11] = target: Nuclear receptor subfamily 1 group I member 3 (Homo sapiens) (UniProt Q14994); experiment: qHTS assay to identify small molecule agonists of the constitutive androstane receptor (CAR) signaling pathway (AID 1224839); note: nearly all actives have a fitted effect of over 15% in size; note: potency is the fitted concentration of half-maximal effect;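 for activation: HepG2 cells stably carrying human CAR and a CYP2B6 luciferase reporter; series mostly up to about 92 µM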
# In short: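 In this screen, CAR-driven CYP2B6 promoter activity is measured by luminescence in HepG2-CYP2B6-hCAR cells after 24 h with test compounds and 0.75 uM PK11195 (final concentration).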
# [12] = qHTS assay to identify small molecule antagonists of the estrogen related receptor signaling pathway with the pleiotropic PPARgamma coactivator (PGC) from Tox21 10K library (AID 1224841; call rule not given here; note: actives are mostly falling curves and most rising ones were filed inactive; nearly all actives have a fitted effect of over 50% in size; note: potency is the fitted concentration of half-maximal effect)
# In short: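 Luminescence read-out (One-Glo luciferase reagent, 30 min at room temperature) from PGC/ERR cells exposed to DMSO-dissolved test compounds for 18 h at 37 C; cells, 2,000 per well, had been preincubated 6 h before compound transfer.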
# [13] = qHTS assay to identify small molecule agonists of H2AX (AID 1224845; active = well fitted activation curve with a large enough effect in the signal ratio in the repeat runs, not every such curve was filed as active; the % refers to the signal ratio; note: potency is the fitted concentration of half-maximal effect)
# In short: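 Wild-type CHO-K1 cells plated overnight, then exposed 3 hr at 37C to compounds at 15 concentrations (0.76% DMSO). Lysed, then HTRF anti-pH2AX(S139)-cryptate/anti-H2AX-d2 detection after 24 hr at room temperature; emissions 665 and 620 nm.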
# [14] = qHTS assay to identify small molecule antagonists of the estrogen related receptor (ERR) signaling pathway from Tox21 library (AID 1224848); note: nearly all actives have a fitted effect of over 50% in size; note: potency is the fitted concentration of half-maximal effect
# In short: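 Tox21 10K compounds in DMSO tested for ERR pathway antagonism in NTP's ERR cell line; 18 h, 37 C exposure; ONE-Glo luminescence.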
# [15] = qHTS assay to identify small molecule agonists of the estrogen related receptor signaling pathway with the pleiotropic PPARgamma coactivator (PGC) from Tox21 10K library (AID 1224842); note: nearly all actives have a fitted effect of over 15% in size
# In short: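 PGC/ERR reporter cells (NTP line) were seeded 2,000 per well, rested 6 h at 37 C/5% CO2, then pin-dosed with compounds in DMSO for 18 h at 37 C; luciferase read by One-Glo luminescence after 30 min at room temperature.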
# Nuclear receptor subfamily 1 group I member 3 (Homo sapiens), sequence (Q14994 whole entry, looked up): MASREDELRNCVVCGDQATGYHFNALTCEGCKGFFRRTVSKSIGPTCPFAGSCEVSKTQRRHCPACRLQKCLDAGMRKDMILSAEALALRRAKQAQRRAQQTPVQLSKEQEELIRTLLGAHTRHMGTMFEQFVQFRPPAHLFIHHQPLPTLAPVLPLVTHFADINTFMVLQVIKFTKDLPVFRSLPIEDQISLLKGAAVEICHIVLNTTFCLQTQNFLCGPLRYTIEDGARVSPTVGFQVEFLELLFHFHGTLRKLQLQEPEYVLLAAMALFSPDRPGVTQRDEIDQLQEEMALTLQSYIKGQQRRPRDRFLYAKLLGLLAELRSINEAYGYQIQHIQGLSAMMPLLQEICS
# Thyrotropin receptor (Homo sapiens), sequence (P16473 whole entry, looked up): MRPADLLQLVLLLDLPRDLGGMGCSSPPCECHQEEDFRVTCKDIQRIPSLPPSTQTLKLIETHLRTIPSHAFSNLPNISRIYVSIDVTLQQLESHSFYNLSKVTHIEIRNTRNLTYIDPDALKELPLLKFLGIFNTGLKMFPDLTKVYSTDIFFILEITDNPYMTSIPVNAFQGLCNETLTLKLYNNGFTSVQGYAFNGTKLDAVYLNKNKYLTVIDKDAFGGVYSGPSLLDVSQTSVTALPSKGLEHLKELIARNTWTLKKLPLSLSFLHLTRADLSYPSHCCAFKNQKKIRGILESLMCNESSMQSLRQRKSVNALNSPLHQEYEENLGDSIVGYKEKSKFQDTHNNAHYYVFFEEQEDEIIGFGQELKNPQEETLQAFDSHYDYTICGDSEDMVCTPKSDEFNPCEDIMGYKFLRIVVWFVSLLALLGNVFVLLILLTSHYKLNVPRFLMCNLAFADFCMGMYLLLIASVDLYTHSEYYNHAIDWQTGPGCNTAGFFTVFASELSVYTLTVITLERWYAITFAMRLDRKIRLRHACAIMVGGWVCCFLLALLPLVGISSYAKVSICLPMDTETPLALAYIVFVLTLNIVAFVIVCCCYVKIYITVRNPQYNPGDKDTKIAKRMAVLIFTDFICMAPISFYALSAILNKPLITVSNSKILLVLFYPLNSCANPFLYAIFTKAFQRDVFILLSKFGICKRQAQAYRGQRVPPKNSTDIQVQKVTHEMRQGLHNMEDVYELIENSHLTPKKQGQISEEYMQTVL
# Luciferin 4-monooxygenase (Photinus pyralis), sequence (P08659 whole entry, looked up): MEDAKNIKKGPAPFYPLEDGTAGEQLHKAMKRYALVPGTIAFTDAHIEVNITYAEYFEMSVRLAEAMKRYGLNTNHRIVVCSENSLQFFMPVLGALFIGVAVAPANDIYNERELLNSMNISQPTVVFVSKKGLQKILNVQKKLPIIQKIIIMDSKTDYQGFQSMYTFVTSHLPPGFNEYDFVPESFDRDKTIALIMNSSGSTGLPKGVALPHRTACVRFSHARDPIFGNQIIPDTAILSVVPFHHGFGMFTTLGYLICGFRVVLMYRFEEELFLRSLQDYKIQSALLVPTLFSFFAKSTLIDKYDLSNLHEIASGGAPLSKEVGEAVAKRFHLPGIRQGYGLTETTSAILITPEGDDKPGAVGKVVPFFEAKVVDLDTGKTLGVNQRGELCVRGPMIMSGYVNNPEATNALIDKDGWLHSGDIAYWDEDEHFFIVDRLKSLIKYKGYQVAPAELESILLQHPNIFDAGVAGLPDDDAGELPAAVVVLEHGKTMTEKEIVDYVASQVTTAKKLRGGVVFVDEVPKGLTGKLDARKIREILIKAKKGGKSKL
structure (smiles),measurement,setting,value
CCCCNc1ccc(NCCCC)c2c1C(=O)c1ccccc1C2=O,"viability change, negative = cytotoxic",[1],-12.4% [at 19 µM]
same,"viability change, negative = cytotoxic",[2],-17.5% [at 19 µM]
same,"activity change, negative = cytotoxicity",[3],5.61% [at 19 µM]
same,"viability change, negative = cytotoxic",[4],-1.23% [at 19 µM]
same,activation,[5],-9.62% [at 19 µM]
same,"activity change, negative = cytotoxicity",[6],-26.2% [at 15.8 µM]
same,activation,[7],0.413% [at 15.8 µM]
same,"activity change, negative = cytotoxicity",[8],-12.2% [at 31.6 µM]
CN(C[C@@H](CC[N+]12CCC(C3CCCCC3)(CC1)CC2)c1ccc(Cl)c(Cl)c1)C(=O)c1cc(C(F)(F)F)cc(C(F)(F)F)c1,Potency,[1],48.6 µM (active)
same,Potency,[9],inactive
same,Potency,[3],68.6 µM (active)
same,Potency,[10],54.5 µM (active)
same,Potency,[11],inactive
same,Potency,[12],inactive
same,Potency,[6],19.5 µM (active)
same,Potency,[13],inactive
same,Potency,[8],50.5 µM (active)
same,Potency,[14],27.3 µM (active)
CCCCCc1ccc(O)cc1,Potency,[1],inactive
same,Potency,[9],56.4 µM (active)
same,Potency,[3],inactive
same,Potency,[10],inactive
same,Potency,[11],54.5 µM (active)
same,Potency,[4],inactive
same,Potency,[12],inactive
same,Potency,[15],inactive
same,Potency,[5],inactive
same,Potency,[8],89.8 µM (active)
c1ccc(-c2ccc(C(c3ccccc3)n3ccnc3)cc2)cc1 (centres undefined),Potency,[1],33.5 µM (active)
same,Potency,[9],inactive
same,Potency,[3],inactive
same,Potency,[10],inactive
same,Potency,[4],inactive
same,Potency,[12],29.8 µM (active)
same,Potency,[15],inactive
same,Potency,[5],inactive
same,Potency,[6],inactive
[Cl][Eu]([Cl])[Cl],Potency,[1],inactive
same,Potency,[9],31.7 µM (active)
same,Potency,[2],inactive
same,Potency,[4],inactive
same,Potency,[6],inactive
same,Potency,[7],inactive
same,Potency,[8],inactive
CCc1cccc(C)c1N(C(=O)CS(=O)(=O)O)C(C)COC (centres undefined),Potency,[1],inactive
same,Potency,[9],inactive
same,Potency,[3],inactive
same,Potency,[10],inactive
same,Potency,[11],inactive
same,Potency,[4],inactive
same,Potency,[5],inactive
same,Potency,[6],inactive
same,Potency,[13],inactive
same,Potency,[7],inactive
same,Potency,[8],inactive
CN(C)CCOc1ccc(/C(=C(/CCCl)c2ccccc2)c2ccccc2)cc1,Potency,[1],51 µM (active)
same,Potency,[9],inactive
same,Potency,[11],inactive
same,Potency,[4],57.2 µM (active)
same,Potency,[15],inactive
same,Potency,[5],inactive
same,Potency,[6],40.9 µM (active)
same,Potency,[8],94.3 µM (active)
same,Potency,[14],51 µM (active)
CC(CC(C)(C)C)CC(C)(C)CC(C)(C)C (centres undefined),Potency,[1],inactive
same,Potency,[9],inactive
same,Potency,[3],inactive
same,Potency,[10],inactive
same,Potency,[11],inactive
same,Potency,[4],inactive
same,Potency,[5],inactive
same,Potency,[6],inactive
same,Potency,[13],inactive
same,Potency,[7],inactive
same,Potency,[8],inactive
CCCCC/C=C\C=C\C(=O)OCC,Potency,[1],71.5 µM (active)
same,Potency,[9],inactive
same,Potency,[6],51 µM (active)
same,Potency,[13],59 µM (active)
same,Potency,[8],inactive
CC(C)(C)C1=CC(=O)C(C(C)(C)C)=CC1=O,Potency,[1],inactive
same,Potency,[9],inactive
same,Potency,[3],inactive
same,Potency,[10],inactive
same,Potency,[11],21.1 µM (active)
same,Potency,[12],inactive
same,Potency,[15],inactive
same,Potency,[5],9.44 µM (active)
same,Potency,[7],inactive
same,Potency,[8],inactive
same,Potency,[14],inactive
Nc1ccc2c(S(=O)(=O)O)cccc2c1S(=O)(=O)O,Potency,[1],inactive
same,Potency,[9],inactive
same,Potency,[3],inactive
same,Potency,[12],inactive
same,Potency,[15],inactive
same,Potency,[5],inactive
same,Potency,[6],inactive
same,Potency,[7],inactive
same,Potency,[8],inactive
CSc1nnc(C(C)(C)C)c(=O)[nH]1,Potency,[1],inactive
same,Potency,[9],inactive
same,Potency,[3],inactive
same,Potency,[10],inactive
same,Potency,[11],inactive
same,Potency,[4],inactive
same,Potency,[6],inactive
same,Potency,[13],inactive
same,Potency,[7],inactive
NCc1cccc(C2CCN(C(=O)c3ccc(C#Cc4ccccc4F)o3)CC2)c1,Potency,[1],68.6 µM (active)
same,Potency,[9],inactive
same,Potency,[3],68.6 µM (active)
same,Potency,[11],inactive
same,Potency,[6],54.9 µM (active)
same,Potency,[8],56.6 µM (active)
Cc1ccc(C2OC[C@@H]3OC(c4ccc(C)cc4)O[C@H]([C@H](O)CO)[C@@H]3O2)cc1 (some centres undefined),Potency,[1],inactive
same,Potency,[9],inactive
same,Potency,[3],inactive
same,Potency,[4],inactive
same,Potency,[5],inactive
same,Potency,[6],inactive
same,Potency,[13],inactive
same,Potency,[7],inactive
same,Potency,[8],inactive
CCCCCCCCOC(=O)c1cc(O)c(O)c(O)c1,Potency,[1],24.3 µM (active)
same,Potency,[9],inactive
same,Potency,[3],inactive
same,Potency,[10],inactive
same,Potency,[11],inactive
same,Potency,[15],inactive
same,Potency,[5],inactive
same,Potency,[6],inactive
same,Potency,[8],89.8 µM (active)
same,Potency,[14],3.44 µM (active)
Cc1cccc2c1ccc1ccccc12,Potency,[1],inactive
same,Potency,[2],inactive
same,Potency,[10],inactive
same,Potency,[11],61.1 µM (active)
same,Potency,[4],inactive
same,Potency,[15],inactive
same,Potency,[6],inactive
same,Potency,[13],inactive
same,Potency,[7],inactive
same,Potency,[8],inactive
